# Screens from PubChem BioAssay.
# Only some compounds are listed: those with a hit (about 6.1% of all), similar ones and a draw of the others.
# D1 agonist: human D1 receptor agonism. activation, % at 2 µM. P21728. hit rate 1% among 360,000. HEK293 T-REx D1 cells, calcium flux, agonist mode. AID 504660; in the data active = activation above about 30%; note: 0% is about no effect
#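 Inducible HEK293 T-REx D1 cells, force-coupled to calcium signalling, were plated at 4000 cells/well with tetracycline and held overnight at 30 C. After no-wash calcium dye loading, compound-evoked calcium rise over 180 s flagged agonists.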
# D1 antag: human D1 dopamine receptor antagonism; HEK293 TREx D1 cells, calcium flux, dopamine EC80; active compounds read low; activity change, negative = inhibition, % at 10 µM; hit rate 3.2% among 360,000; in the data active = activity change below about -30%; note: % is set by controls: 0 for no effect and ±100 for the full control effect
#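 Kinetic fluorescence of a calcium dye serves as the read-out. D1-expressing Hek293 Trex cells, induced overnight at 30 C, are exposed to compound for 180 s before an EC80 dopamine addition, then read 180 s further.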
# DRD3 agonist: D3 dopamine receptor (human) agonism. P35462. D3R DiscoveRx beta-arrestin cells, luminescence, 90 min. max activation, %. hit rate 0.58% among 410,000; in the data active = max activation above about 30%; note: 0% is about no effect
#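 Agonist mode: compounds and dopamine controls were applied to plated cells for 90 min at 37 degrees C after an overnight attachment at 1500 cells/well. Luminescent read-out followed 30 - 60 minutes at room temperature with DiscoveRx detection reagent.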
# D3 antag: D3 dopamine receptor (human) antagonism; AID 652054; D3R cells, DiscoveRx beta-arrestin luminescence, antagonist mode; active compounds read low; hit rate 2.5% among 360,000; P35462; max response, negative = inhibition, %; in the data active = max response below about -50%; inconclusive = no clear call, values can overlap the other calls; note: % is set by controls: 0 for no effect and ±100 for the full control effect
#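 Cells expressing the human receptor were seeded at 1500 cells/well, incubated overnight at 37 degrees C in 5% CO2, then exposed to library compounds with dopamine controls for 90 minutes at 37 degrees C before luminescent detection.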
# ERG Ets-DNA blk: ERG Ets/DNA interaction inhibition; fluorescence polarization, His-ERG Ets domain / labelled DNA; P11308; Potency, µM (highest dose often 76.9 µM), for inactives: top-dose FP activity, negative = inhibition, most hits filed as inhibitors; hit rate 0.028% among 370,000; active = well fitted inhibition curve with a large enough effect in the polarisation, with a control signal flat; inconclusive = small, poorly fitted or top-dose-only effect, or effect the other way, or a change in a side signal; inactive = no such curve, though single readings can be large or run the other way; the % refers to the polarisation;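 note: polarization taken with two DNA probes labelled with fluorescein and Texas red; potency is the fitted concentration of half-maximal effect; % of control where 0% means no effect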
# Target sequence (P11308 whole entry, looked up, the tested form may be a part): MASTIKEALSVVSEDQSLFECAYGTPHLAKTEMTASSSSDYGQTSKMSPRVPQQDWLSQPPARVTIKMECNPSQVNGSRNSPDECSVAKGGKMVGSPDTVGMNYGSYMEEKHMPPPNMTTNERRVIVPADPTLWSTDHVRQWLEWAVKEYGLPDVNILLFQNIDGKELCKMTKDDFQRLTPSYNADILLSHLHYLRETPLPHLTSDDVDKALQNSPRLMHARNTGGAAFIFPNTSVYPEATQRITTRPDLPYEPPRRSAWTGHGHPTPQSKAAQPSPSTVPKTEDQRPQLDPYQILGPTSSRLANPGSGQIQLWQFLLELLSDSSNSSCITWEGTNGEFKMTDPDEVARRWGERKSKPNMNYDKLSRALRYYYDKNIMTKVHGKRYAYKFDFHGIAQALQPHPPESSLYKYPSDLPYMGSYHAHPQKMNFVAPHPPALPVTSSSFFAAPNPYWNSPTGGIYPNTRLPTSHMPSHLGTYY
#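 His-tagged ERG Ets domain (1 uM in the protein solution; 300mM KCl, 50mM Tris-HCl, 1mM EDTA, 1mM DTT, pH 7.5) received compound, then a probe mix of 5 nM fluorescein-DNA and 100nM Texas-615-DNA. Fluorescence polarization was read for both dyes.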
# D1 PAM: human D1 dopamine receptor positive modulation; hit rate 0.036% among 360,000; potentiation, % at 10 µM; HEK293 TREx D1 cells, calcium flux, dopamine EC20 potentiation; in the data active = potentiation above about 30%; note: 0% is about no effect
# Starred values were filed as active, the others as inactive; ? = inconclusive; / = no result given; ! = not confirmed by another sample.
SMILES,D1 agonist,D1 antag,DRD3 agonist,D3 antag,ERG Ets-DNA blk,D1 PAM
COc1ccc(N2CCN(CCCNC(=O)Nc3ccccc3Cl)CC2)cc1,12,-6,-17,/,-1%,-4
O=S1(=O)CC(N2CCN(CC3CC3)CC2)CN1Cc1ccccc1 (stereo not given),/,/,-7,-61*,/,/
CCCCNC(=O)c1ccc(/C=C2\Oc3ccccc3N(C)C2=O)cc1,2,-15,1,0,-6%,-7
CC(C)c1ccc(NC(=O)Nc2nc(C(N)C(C)C)cs2)cc1 (stereo not given),/,/,43*,-54*,/,/
Cc1cccc(S(=O)(=O)N2CCN(Cc3ccc4c(c3)OCO4)CC2)c1,2,-34*,0,-7,11%,-11
COC(=O)C1CCN(Cc2ccc(OCCCN3CCN(c4ccc([N+](=O)[O-])cc4)CC3)cc2)CC1,11,-27,-13,-52*,-8%,0
Cc1ccc(-n2nc3c(c2NC(=O)c2ccccc2Br)CS(=O)C3)cc1 (stereo not given),2,-43*,-2,3,-15%,-4
COc1c(C)cc(Br)cc1C(=O)Nc1ccc(C)cc1[N+](=O)[O-],4,-6,-4,-13,6%,-2
O=C(Nc1cccc(Cl)c1)OCCN1CCN(Cc2ccccc2)CCC1=O,14,-8,34*,-17,5%,-7
CCc1ccc2c(c1)Sc1ccccc1CC2N1CCN(C)CC1 (stereo not given),/,/,-19,-116*,5%,/
c1ccc(CNc2ncnc3ccccc23)cc1,-2,-2,33*!,22,-4%,-2
CC1CN(CC(O)COc2ccc(C(C)C)cc2)CC(C)O1 (stereo not given),3,-11,-3,-16,4%,-5
COc1ccccc1-n1nnnc1SCC(=O)Nc1ccccn1,5,-9,2,-12,-9%,-3
Cc1cc(C)c2oc(-c3cccc(NC(=O)c4ccc(Br)o4)c3)nc2c1,-1,0,3,/,-3%,3
Cc1ccc(NC(=O)/C=C/c2ccc(S(=O)(=O)N3CCOCC3)cc2)cc1S(=O)(=O)N(C)C,/,/,29,-111*,8%,/
Cc1cc(C)cc(NC(=O)N2CCC(C(=O)c3ccc(F)cc3)CC2)c1,3,-3,3,-5,-7%,7
Cc1ccc(NC(=O)/C=C\C(=O)NCC(=O)O)cc1C,3,-37*,3,3,3%,-4
COc1cc(OC)c(CNC2CCCCCC2)cc1Br,62*,-11,-22,-62*,6%,-12
CCOC(=O)c1cc(S(=O)(=O)NCc2ccc(Cl)cc2)[nH]n1,2,-32*,3,/,1%,-1
Cc1ccc(SC(C)C(=O)N2CCCC2)cc1 (stereo not given),0,-35*,3,-21,1%,-7
Cc1ccccc1-c1noc(C(C)NC(=O)c2ccco2)n1 (stereo not given),3,-40*!,4,6,10%,0
O=C(CN(Cc1ccc(Cl)cc1)C(=O)c1csnn1)NCc1ccc(F)cc1,4,-15,9,-10,-6%,-2
CN(C(=O)COc1ccc(C(C)(C)C)cc1)C1CCS(=O)(=O)C1 (stereo not given),3,-3,-6,-64*,/,11
COc1ccc(CCNC(=O)CCC(=O)N2CC(C)Oc3ccc(Cl)cc32)cc1OC (stereo not given),-1,-58*,-7,18,-4%,-8
OC[C@@H]1CN(C2CCCC2)C[C@H](n2cnc3c(N4CCCC4)ncnc32)O1,/,/,-3,2,/,/
Cc1ccc(Cl)cc1N1CCN(C(=O)c2ccc(CS(=O)Cc3ccc(Cl)cc3)o2)CC1 (stereo not given),3,14,4,14,13%,2
COc1cccc(/C=C/c2ccc3cccc(O)c3n2)c1,6,-6,-21,-56*,6%,3
